C diff growth: blocks growth of Clostridium difficile; Clostridium difficile clinical isolate growth, OD600, 24 h; active compounds read low; hit rate 0.25% among 86,000; growth activity, negative = inhibition, % at 16 µg/mL (by protocol);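 active = mean growth activity at or below -80% and every replicate also at or below -80%; inconclusive = mean at or below -80% but some replicate above -80%; inactive = mean growth activity above -80%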
Pf Dd2 growth: P. falciparum Dd2 growth inhibition; SYBR Green, 72 h; active compounds read low; activity change, % at 10 µM; hit rate 2.3% among 94,000; AID 1159554; in the data active = activity change below about -80%; inconclusive = no clear call, values can overlap the other calls
T cruzi growth-1: blocks T. cruzi growth in NIH3T3 culture | hit rate 5.9% among 77,000 | AID 624255 | inhibition, % at 8.34 µM | T. cruzi beta-gal in NIH3T3, GalScreen luminescence, 90 h;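 active = mean inhibition above about 93%, with at least 55% of replicates each passing it, limit read from the data, passing the limit was not always enough; inconclusive = only one of those two conditions holds; inactive = neither condition holds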
T cruzi growth-2: inhibitors of T. cruzi proliferation. shares compounds with T cruzi growth-1. T. cruzi beta-gal in NIH3T3, GalScreen luminescence, 90 h. hit rate 72% among 5,600. inhibition, % at 8.35 µM;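 active = mean replicate inhibition above about 95% and at least 55% of replicates individually reaching it, limit read from the data; inconclusive = only one of the two criteria is met; inactive = neither criterion is met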
T cruzi growth-3: Trypanosoma cruzi proliferation inhibition. shares compounds with T cruzi growth-1. T. cruzi beta-gal in NIH3T3, GalScreen luminescence, 90 h. inhibition, % at 2.09 µM. hit rate 21% among 5,600;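 active = mean inhibition above about 95%, with at least 55% of replicates also reaching it, limit read from the data; inconclusive = meets just one of the two conditions; inactive = meets neither condition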
NIH3T3 tox: NIH/3T3 (mouse) viability loss; shares compounds with T cruzi growth-1; hit rate 14% among 5,600; NIH/3T3 viability, CellTiter-Glo ATP luminescence, 90 h; cytotoxicity (signal decrease), % at 8.35 µM;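 active = mean signal decrease across replicates above about 35% based on untreated-well scatter, with enough replicates individually passing, limit read from the data; inconclusive = no rule stated though some were filed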
3T3 cytotox 2: kills mouse NIH/3T3 fibroblasts; shares compounds with T cruzi growth-1; NIH/3T3 viability, CellTiter-Glo ATP luminescence, 90 h; inhibition, % at 24.9 µM; hit rate 56% among 5,600;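 active = mean loss of cell viability signal at or above a set limit, and enough replicates individually reaching it; inconclusive = meets only the mean limit or only the replicate share; inactive = meets neither condition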
Each line names hits and unclear results; the compound was inactive in the other large screens (follow-up assays come after a bar, where shown). Shown are actives, neighbours in structure and some others; about 6.8% of the full set was active somewhere.

C[C@H](CO)N1C[C@H](C)[C@@H](CN(C)Cc2ccc(Cl)c(Cl)c2)OCCCC[C@H](C)Oc2ccc(NS(=O)(=O)c3cccs3)cc2C1=O	T cruzi growth-1 inconclusive | T cruzi growth-2 inactive | T cruzi growth-3 107.2 | NIH3T3 tox inactive | 3T3 cytotox 2 104.0
C[C@@H]1CCCCO[C@H](CN(C)C(=O)Nc2ccc(C(F)(F)F)cc2)[C@@H](C)CN([C@H](C)CO)C(=O)c2cc(NC(=O)c3ccccc3)ccc2O1	none
COc1ccccc1NC(=O)N[C@H]1CC[C@H](CC(=O)N[C@H](C)c2ccccc2)O[C@@H]1CO	none (no result: C diff growth)
C[C@H](CO)N1C[C@H](C)[C@@H](CN(C)Cc2ccc(-c3ccccc3)cc2)Oc2ccc(NS(=O)(=O)c3ccc(Cl)cc3)cc2C1=O	none
COc1ccc(NC(=O)Nc2ccc3c(c2)C(=O)N([C@H](C)CO)C[C@@H](C)[C@H](CN(C)Cc2ccc4c(c2)OCO4)OCCCC[C@@H](C)O3)cc1	Pf Dd2 growth -83, T cruzi growth-1 101 | T cruzi growth-2 inactive | T cruzi growth-3 inactive | NIH3T3 tox inconclusive | 3T3 cytotox 2 106
C[C@@H]1CN([C@@H](C)CO)C(=O)c2cc(NC(=O)Nc3cccc4ccccc34)ccc2O[C@@H](C)CCCCO[C@H]1CN(C)Cc1ccc(C(F)(F)F)cc1	T cruzi growth-1 inconclusive | T cruzi growth-2 108.6 | T cruzi growth-3 117.3 | NIH3T3 tox inactive | 3T3 cytotox 2 inactive
C[C@@H]1CN([C@@H](C)CO)C(=O)c2cc(NC(=O)c3ccccc3)ccc2O[C@@H](C)CCCCO[C@H]1CN(C)C(=O)c1ccccc1	T cruzi growth-1 inconclusive | T cruzi growth-2 inactive | T cruzi growth-3 inactive | NIH3T3 tox inactive | 3T3 cytotox 2 inactive
COCC#Cc1ccc([C@H]2[C@H](CO)N3CCCCN(S(=O)(=O)c4cccc(OC)c4)C[C@@H]23)cc1	T cruzi growth-1 108 | T cruzi growth-2 97 | T cruzi growth-3 inactive | NIH3T3 tox inactive | 3T3 cytotox 2 inconclusive
CCCNC(=O)[C@@H]1[C@@H](CO)[C@@H]2Cn3c(ccc(C4=CCCC4)c3=O)[C@H]1N2	T cruzi growth-1 99.6 | T cruzi growth-2 inactive | T cruzi growth-3 inactive | NIH3T3 tox inactive | 3T3 cytotox 2 inactive
COc1ccccc1CN1C[C@@H](C)[C@@H](OC)CN(C)C(=O)c2ccc(NC(C)=O)cc2OC[C@H]1C	none (no result: C diff growth)
C[C@H]1CCCCO[C@H](CN(C)S(C)(=O)=O)[C@@H](C)CN([C@@H](C)CO)C(=O)c2cc(N(C)C)ccc2O1	none
C[C@@H]1CN([C@H](C)CO)C(=O)c2cc(NC(=O)Nc3ccc(F)cc3)ccc2O[C@@H]1CN(C)Cc1ccc(Oc2ccccc2)cc1	T cruzi growth-1 inconclusive | T cruzi growth-2 96 | T cruzi growth-3 inactive | NIH3T3 tox inactive | 3T3 cytotox 2 106
COc1ccc2c3c(n(C)c2c1)[C@@H](CO)N(Cc1cccnc1)CC31CCN(Cc2cccnc2)CC1	none (no result: C diff growth, T cruzi growth-1)
C[C@@H]1CCCCO[C@H](CN(C)C(=O)Nc2cccc3ccccc23)[C@@H](C)CN([C@@H](C)CO)C(=O)c2cc(NS(C)(=O)=O)ccc2O1	none
C[C@H]1CN([C@@H](C)CO)S(=O)(=O)c2ccc(-c3ccccc3)cc2O[C@@H]1CN(C)C(=O)C1CCCCC1	none
CC(C)C#Cc1cnc2c(c1)C(=O)N([C@@H](C)CO)C[C@@H](C)[C@@H](CN(C)Cc1cncnc1)O2	none
CO[C@H]1CN(C)C(=O)c2cc(NC(=O)Nc3ccc4c(c3)OCO4)ccc2OC[C@H](C)NC[C@@H]1C	none (no result: C diff growth, T cruzi growth-1)
COc1ccccc1C(=O)N1C[C@H]2[C@@H](c3ccccc31)[C@H](CO)N2C(=O)Cc1cccnc1	none
COc1ccc2c3c([nH]c2c1)[C@@H](CO)N(CC1CC1)CC31CCN(C(=O)c2ccccc2F)CC1	none (no result: T cruzi growth-1)
COc1ccc(CN(C)C[C@H]2OCCCC[C@@H](C)Oc3ccc(NC(=O)Nc4ccc5c(c4)OCO5)cc3C(=O)N([C@@H](C)CO)C[C@H]2C)cc1	none (no result: C diff growth)
C[C@@H]1CCCCO[C@H](CN(C)Cc2ccc(C(F)(F)F)cc2)[C@@H](C)CN([C@H](C)CO)C(=O)c2cc(NC(=O)Nc3cccc4ccccc34)ccc2O1	T cruzi growth-1 inconclusive | T cruzi growth-2 106.7 | T cruzi growth-3 inactive | NIH3T3 tox inactive | 3T3 cytotox 2 inactive
C[C@@H]1CN([C@H](C)CO)C(=O)c2c(c3ccccc3n2C)-c2ccccc2CO[C@H]1CN(C)Cc1cccc2c1OCCCO2	none (no result: T cruzi growth-1)
COc1ccc(S(=O)(=O)N(C)C[C@@H]2OCCCC[C@@H](C)Oc3ccc(NS(=O)(=O)c4ccc(Cl)cc4)cc3C(=O)N([C@@H](C)CO)C[C@@H]2C)cc1	none (no result: T cruzi growth-1)
